High-throughput results as filed in PubChem BioAssay.
Rows were chosen to be rich in hits. Some 1.4% of all compounds tested hit in one or more screens of this group.
BRCA1 expr up: activators of BRCA1 expression; MCF7-BRCA1-FFLuc reporter, luminescence, 48 h; response scale: scaled: vehicle 0%, 10 µM genistein 100%; Potency, µM (top dose mostly 46.1 µM), inactives show at the highest dose activation, most hits filed as activators; hit rate 1.1% among 380,000; AID 624202; note: potency is the fitted concentration of half-maximal effect; nearly all actives have a fitted effect of over 80% in size
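MCF7 cells carrying a BRCA1-firefly luciferase reporter (2000 cells/well, phenol-red free MEM) were attached for 2 h at 37 °C, then given compounds for 48 h. Luminescence was read 15 min after luciferase reagent; activity normalized to genistein (10 microM) and DMSO.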
TCR act: activates T cell receptor signaling; primary human leukocytes, anti-CD3, IL-2 HTRF, 48 h; 330,000 tested, under 10 active; Potency, µM (doses to about 9.22 µM), for the others: at the highest dose activation of IL-2 secretion, actives largely listed as activators; AID 504894; note: % of control where 0% means no effect
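Compounds are tested in HTS on primary human leukocytes co-incubated with a-CD3 beads for 48 hr. IL-2 output is measured by time-resolved FRET.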
TSHR antagonist: blocks TSH signaling through the human TSH receptor. P16473. TSHR-expressing cells, TSH-stimulated cAMP HTRF, 2 h; active compounds read low. activity change, negative = inhibition, % at 11.5 µM. hit rate 0.2% among 330,000. AID 504810;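 active = activity change below a set negative limit, meaning inhibition stronger than a set level, cut at about -70% in these data; inconclusive = activity change between two set negative limits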; note: % is set by controls: 0 for no effect and ±100 for the full control effect
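TSHR-expressing cells were treated with compounds, then stimulated with TSH at EC80 (4nM final) for 2 hours at 37 deg C. Cellular cAMP was measured by HTRF competition between lysate cAMP and cAMP-d2 for a cryptate-labelled anti-cAMP antibody.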
p53 reactivation: restores transcriptional activity of mutant p53; hit rate 0.063% among 320,000; Potency, µM (top dose mostly 92.2 µM), for the others: top-dose activity change, positive = activation, hits mostly activators; H1299 p53-A138V BP100-luciferase reporter, luminescence, 24 h; note: potency is the fitted concentration of half-maximal effect; % of control where 0% means no effect; nearly all actives have a fitted effect of over 45% in size
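H1299 (p53-null), stable ts p53-A138V + BP100-Luc; 1000 cells/well, Opti-MEM/10% FBS; cpd 4 pt, 1:5; 24 h, 37 deg C, 5% CO2; detection reagent 10 min RT; luminescence.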
GLS inhibitor: inhibitors of human glutaminase (GLS) | GLS enzymatic activity, qHTS titration | O94925 | Potency, µM (doses to about 45.5 µM), for the others: at the highest dose activity change, negative = inhibition, usual class: inhibitors | hit rate 0.21% among 410,000; note: potency is the fitted concentration of half-maximal effect; % is set by controls: 0 for no effect and ±100 for the full control effect
Target sequence (O94925 whole entry, looked up): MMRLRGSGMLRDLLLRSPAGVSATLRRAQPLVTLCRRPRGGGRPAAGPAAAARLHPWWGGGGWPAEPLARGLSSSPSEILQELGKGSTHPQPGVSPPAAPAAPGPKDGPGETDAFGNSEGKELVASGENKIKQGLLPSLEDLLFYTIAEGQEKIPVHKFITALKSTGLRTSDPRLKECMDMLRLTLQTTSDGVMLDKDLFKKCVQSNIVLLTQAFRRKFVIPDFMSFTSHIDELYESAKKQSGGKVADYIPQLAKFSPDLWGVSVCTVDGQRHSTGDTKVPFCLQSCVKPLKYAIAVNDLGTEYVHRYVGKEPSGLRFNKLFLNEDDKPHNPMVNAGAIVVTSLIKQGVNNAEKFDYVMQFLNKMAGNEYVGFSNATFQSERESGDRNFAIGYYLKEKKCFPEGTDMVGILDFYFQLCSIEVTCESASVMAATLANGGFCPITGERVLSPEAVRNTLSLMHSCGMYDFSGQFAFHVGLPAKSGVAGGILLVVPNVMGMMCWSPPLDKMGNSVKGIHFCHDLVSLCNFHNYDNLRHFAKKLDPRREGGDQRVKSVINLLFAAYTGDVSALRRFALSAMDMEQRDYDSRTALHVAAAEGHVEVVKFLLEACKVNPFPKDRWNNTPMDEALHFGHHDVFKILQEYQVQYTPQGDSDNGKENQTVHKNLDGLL
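hKGA in 45 mM KH2PO4 pH 8.2, 0.02% Tween-20 with pin-transferred compounds; 1 mM L-glutamine (stock) plus glutamate oxidase/HRP/Amplex Red coupling added. Fluorescence read initially and after 30 min at RT.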
N370S GC mod: N370S glucocerebrosidase modulation, Gaucher chaperone candidate | P04062 | N370S GC spleen homogenate, 4MU-glucoside fluorescence | Potency, µM (titrated, usually from 59.4 µM), for inactives: at the top dose activity change, negative = inhibition, usual class: inhibitors | hit rate 0.092% among 330,000 | AID 2101;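 note: potency is the fitted concentration of half-maximal effect; 0% = full enzyme activity and -100% = no enzyme basal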
Starred values were filed as active, the others as inactive; ? = inconclusive; · = not tested or not shown; [ ] = remark or other dose. Unless noted, calls come from the whole dose curve; as a rule, active = well fitted curve in the direction sought with a large enough effect; inconclusive = small, poorly fitted or top-dose-only effect, or another doubt; inactive = no such curve, though single readings can be large; an effect the other way counts as inactive or inconclusive.

SMILES	BRCA1 expr up	TCR act	TSHR antagonist	p53 reactivation	GLS inhibitor	N370S GC mod
Cc1c(CC(=O)NC(C)C)c(=O)oc2cc3c(cc12)CCC(C)(C)O3	11.2µM*	2.6%	1.1	13.3%	-4.6%	?
Cc1ccsc1C(=O)OCC(=O)N1CCc2ccccc2C1	7.94µM*	-3.1%	11.0	18.1%	4.7%	6.4%
O=c1/c(=C\c2cccnc2)sc2nc3ccccc3n12	12.6µM*	1.5%	-3.2	?	-8.6%	-1.4%
COc1cccc(-c2nc(NCc3ccccc3)c3ccccc3n2)c1O	-37.2%	2.6%	-15.0	-1.0%	9.5%	3.0%
CC1=CCC2C(=O)N(c3ccc(C(=O)Nc4ccccc4Cl)cc3)C(=O)C2C1 (stereo not drawn)	-1.7%	-4.7%	-81.9*	0.1%	-1.9%	-19.7%
COc1cccc(NS(=O)(=O)c2cc(-c3cnc(C4CC4)o3)ccc2C)c1	-14.2%	·	·	·	-7.5%	·
Cc1cc(Nc2ccc(C)c(Cl)c2)n2nc(Cc3ccccc3)nc2n1	-10.7%	·	·	·	-2.6%	·
CCOC(=O)C1=C(C)NC(C)=C(C(=O)OC)[C@@H]1c1cccc(Cl)c1Cl	·	·	·	·	·	-10.7%[21.6 µM]
Cn1ccnc1SCC(=O)c1ccc2ccccc2c1	6.31µM*	10.0%	-3.5	22.1%	1.3%	3.3%
CN(C)C(=O)CNc1ccn2nc(-c3cccc(Cl)c3)cc2n1	5.01µM*	·	·	·	4.2%	·
Cc1cc(C)cc(OCCn2nnc3ccccc32)c1	11.2µM*	-0.4%	7.5	·	-9.9%	-7.9%
COc1cc(NC(=O)c2ccc(F)cc2)ccc1NC(=O)c1cc2ccccc2o1	0.0%	3.2%	1.4	·	-9.1%	0.6%
N#Cc1cc2c(nc1SCC1COc3ccccc3O1)CCC2 (stereo not drawn)	8.91µM*	-8.6%	-8.7	?	-6.7%	?
CC1CCN(C(=O)CSc2nc3ccccc3[nH]2)CC1	3.55µM*	7.3%	13.5	?	-0.8%	2.8%
Cc1cc(NC(=O)CSc2cn(CCNC(=O)c3ccccc3)c3ccccc23)no1	-6.2%	0.3%	-6.3	1.3%	8.91µM*	-2.9%
CC(=O)Nc1ccn(C2OC(C(COC(C)=O)NC(=O)C(COCc3ccccc3)NC(=O)OC(C)(C)C)C(OC(C)=O)C2OC(C)=O)c(=O)n1 (stereo not drawn)	·	·	·	·	·	5.9%
Cn1c(=O)c2c(nc(NCc3ccccc3)n2Cc2ccc(Cl)c(Cl)c2)n(C)c1=O	-46.4%	·	·	·	0.2%	·
CC(=Nc1ccc(Br)cc1)c1sc2ccccc2c1O	3.98µM*	2.4%	3.2	?	-7.7%	23.8%
C=C1C=C(C)n2ncc(C(=O)N(CCc3ccccc3)Cc3ccccc3)c2N1	0.0%	·	·	·	·	·
CC(=O)Cn1cnc2c(cnn2-c2ccc(C)c(C)c2)c1=O	5.01µM*	-1.5%	1.6	?	-10.6%	-7.4%
C[S+](C)CC[C@H](N)C(=O)O	·	·	·	·	15.6%	·
CCOC(=O)c1ccc(N/C=C/C(=O)c2ccccc2)cc1	12.6µM*	2.3%	-33.2	2.4%	0.2%	8.3%
COC(=O)c1ccc(/C(O)=C(\C#N)c2nc3ccccc3s2)cc1	5.01µM*	-0.6%	-47.5	?	-7.8%	1.1%
Cc1cccn2c(=O)c(C(=O)NCCc3ccc(S(N)(=O)=O)cc3)c(O)nc12	·	·	·	·	-6.1%	·
CC(=O)NCCCN(Cc1ccc(Cl)c(Cl)c1)c1ccc(Br)cn1	-27.6%	·	·	·	·	·
Brc1ccc(C2C=Cc3ccccc32)cc1 (stereo not drawn)	8.6%	·	·	·	·	·
Clc1ccc(/C=C/c2ccncc2)cc1Cl	-62.3%	·	·	·	·	·
